The sample as a whole holds a higher share of hits than the screen did.
CD40 NFkB inh: CD40 pathway inhibition in BL2 cells. BL2 NF-kB luciferase reporter, CD40L-induced, 4 h. inhibition, % at 10 µM. hit rate 0.94% among 83,000;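 active = mean inhibition of at least 50% with a set share of replicates also reaching that level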;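 also: 0% = neutral control wells and 100% = IKK inhibitor VII at 50 µM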
* marks the source's active call; other numbers are inactive results; + = active, no number; ! = not confirmed by another sample; [ ] = dose if it differs, or a comment.

SMILES	CD40 NFkB inh
COc1ccc(NC(=O)c2csc(Cc3ccc(Cl)cc3)n2)cc1	3
O=S(=O)(NCC1CCCN(Cc2ccccc2)C1)c1cccc2cccnc12 (centres undefined)	15
Cc1cc(C)nc(SCc2ccc(C(=O)O)o2)n1	3
C=C1C(=O)OC2C=C(CO)CCC=C(CO)CC(OC(=O)C(C)C)C12 (centres undefined)	87*
CN1CCN(C(CNS(=O)(=O)c2ccc(Br)cc2)c2ccc3c(c2)OCO3)CC1 (centres undefined)	-3
Cc1ccc2c(c1)CCCN2C(=O)c1cc(C)c(C)s1	3
COCC(=O)N1[C@@H](C#N)[C@@H](c2ccc(C#Cc3ccccc3F)cc2)[C@@H]1CO	-14[25 µM]
C[C@@H]1CN([C@@H](C)CO)C(=O)c2ccccc2-c2ccccc2CO[C@@H]1CN(C)Cc1ccc(C(F)(F)F)cc1	3
Cc1ccc(-c2nnc(Sc3nc4ccccc4o3)c3ccccc23)cc1	-77
Cc1ccc(C=C2C=C(c3ccccc3)OC2=O)cc1	-33
c1csc(-c2nc3ccccc3s2)c1	-97
C[C@@H]1CN([C@H](C)CO)C(=O)c2c(c3ccccc3n2C)-c2ccccc2CO[C@H]1CN(C)C(=O)c1cc(Cl)cc(Cl)c1	51*[25 µM]
O=C(CNC(=O)C1CCCCC1)OCC(=O)c1ccc(F)cc1	-9
C(/C=C/c1ccccn1)=C\c1ccccc1	-74
CCOc1ccc2c(ccc(/C=C/c3cc(C)c4cccnc4c3O)[n+]2C)c1	79*
COc1ccc(C#Cc2ccc([C@H]3[C@@H](CO)N4CCCCN(C)C[C@@H]34)cc2)cc1	+[25 µM]
COc1ccccc1NC(=O)N(C)C[C@@H]1OCc2ccccc2-c2c(n(C)c3ccccc23)C(=O)N([C@H](C)CO)C[C@@H]1C	9
Cc1[nH]c2ccccc2c1CC#N	-1
COc1cc(-c2nc(C)c(C(C)=O)n2O)ccc1OCC(=O)Nc1ccc(Cl)cc1	-1
O=C(NCCSc1ncc(-c2ccc(F)cc2)[nH]1)c1ccco1	-5
CCCNC(=O)N1[C@H](C#N)[C@@H](c2ccc(C#Cc3cccc(F)c3)cc2)[C@@H]1CO	-1[25 µM]
O=C(CCCN=C1NS(=O)(=O)c2ccccc21)OCc1ccccc1	6
N#Cc1cnc(Nc2nc3ccccc3o2)nc1-c1ccccc1	-20
C[C@H]1CN([C@@H](C)CO)C(=O)c2ccccc2-c2ccccc2CO[C@H]1CN(C)Cc1ccccc1C(F)(F)F	33[25 µM]
O=C(NCCC1=CCCCC1)C1CCN(S(=O)(=O)c2cccc3nonc23)CC1	3
SMILES	CD40 NFkB inh
O=C(COc1ccc(S(=O)(=O)N2CCCCC2)cc1)NCc1ccncc1	12
N#Cc1ccc(-c2ccc(C3[C@@H]4CN(C(=O)C5CC5)C[C@H]3N4)cc2)cc1 (some centres undefined)	63*!
CCNC(=O)COC(=O)COc1ccc(Cl)cc1C	6
C[C@@H]1CCCCO[C@@H](CN(C)Cc2ccc(Cl)c(Cl)c2)[C@H](C)CN([C@H](C)CO)C(=O)c2cc(NS(=O)(=O)c3cccs3)ccc2O1	58*[25 µM]
CCCN1Cc2cccc(C(=O)NC3CCCC3)c2C1=O	14
C[C@@H]1CCCCO[C@@H](CN(C)CC2CCCCC2)[C@@H](C)CN([C@@H](C)CO)C(=O)c2cc(NC(=O)Nc3ccc(C(F)(F)F)cc3)ccc2O1	97*[25 µM]
CCOC(=O)C1CCN(Cc2ccc(O)c3ncccc23)CC1	103*
C[C@H]1CN([C@@H](C)CO)C(=O)c2cccc(NS(=O)(=O)c3ccc(Cl)cc3)c2O[C@H]1CN(C)Cc1ccc(C(=O)Nc2ccccc2N)cc1	-43[25 µM]
CCOc1ccc(-n2ccnc(SCC(=O)NCCc3ccccc3)c2=O)cc1	-3
Cc1noc(C)c1NC(=O)N(C)C[C@@H]1OCc2cn(nn2)CCCC(=O)N([C@@H](C)CO)C[C@@H]1C	0[25 µM]
CCCCC[C@H](O)/C=C/[C@@H]1[C@@H](C/C=C\CCCC(=O)O)[C@H]2CO[C@@H]1C2	15
Cn1c(=S)n(C)c2ccccc21	-2
c1cc2c(cc1C1=Nn3c(nnc3C3CCCCC3)SC1)OCO2	8
O=C(NC1CCCC1)[C@H]1N[C@H]2c3ccc(-c4cccc(F)c4)c(=O)n3C[C@H]2[C@@H]1CO	4
C[C@@H]1CN([C@@H](C)CO)C(=O)Cc2cc(NC(=O)c3ccncc3)ccc2O[C@H]1CN(C)C(=O)Nc1ccc(F)cc1	-3[25 µM]
COc1ccc(S(=O)(=O)N2[C@@H]3CNC[C@H]2C3c2ccc(-c3ccncc3)cc2)cc1 (some centres undefined)	-11[25 µM]
C[n+]1c2n(c3ccccc31)N=C(c1ccc(-c3ccccc3)cc1)CS2	70*
COc1ccc2c3c(n(C)c2c1)[C@H](CO)N(C(C)=O)CC31CCN(C(=O)Nc2ccccc2F)CC1	12[25 µM]
c1csc(Cn2c(-c3cccs3)nc3ccccc32)c1	-7
N#C[C@H]1[C@@H](c2ccc(C#CC3CC3)cc2)[C@@H](CO)N1C(=O)c1cccc(F)c1	2
CCC(=O)Nc1cc(-c2nn(C)c(=O)c3ccccc23)ccc1N1CCCCC1	48*
CC(OC(=O)c1ccccn1)C(=O)Nc1ccc2c(c1)OCCO2 (centres undefined)	-1
CN(Cc1ccccc1)CC1C2CCC(C2)C1O (centres undefined)	2
O=C(COC(=O)c1cc([N+](=O)[O-])ccc1N1CCOCC1)Nc1cc(F)ccc1F	-10
N#Cc1cccc(-c2ccc([C@@H]3[C@H](CO)N4CCCCN(C(=O)Nc5cccc(F)c5)C[C@@H]34)cc2)c1	92*[25 µM]
SMILES	CD40 NFkB inh
O=C(c1ccccc1)c1cccc(NC(=O)C2CC2)c1	-13
Cn1nc(-c2ccc(Cl)cc2)nc2c(=O)n(C)c(=O)nc1-2	84*
Cc1ccc(NS(=O)(=O)c2cccc(C(=O)N3CCCC(C)C3)c2)cc1 (centres undefined)	-11
CCc1nnc(NC(=O)c2cc([N+](=O)[O-])ccc2N2CCOCC2)s1	-9
Cc1ccc(/C=C2/CNC/C(=C\c3ccc(C)cc3)C2=O)cc1	65*[25 µM]
O=P(Cc1ccccc1)(Cc1ccccc1)c1ccccc1	8
Cc1cc(C(=O)CN2C(=O)c3ccccc3S2(=O)=O)c(C)n1CC1CCCO1 (centres undefined)	13
O=C(NC1CCCC1)c1cc2nc(-c3ccccc3)cc(-c3ccccc3)n2n1	9
N#C[C@@H]1[C@@H](c2ccc(C3=CCCC3)cc2)[C@@H](CO)N1C(=O)Cc1ccncc1	-1[25 µM]
Cc1cccc(Cc2nnc(CCC(=O)N(C)CCc3ccccc3)o2)c1	-72
COC(=O)c1ccc(CSc2nnnn2-c2ccccc2)o1	-9
N#C[C@H]1[C@H](c2ccc(C#CC3CCCCC3)cc2)[C@@H](CO)N1C(=O)Nc1ccc(F)cc1	63*[25 µM]
Cc1ccc(C)c([N+](=O)[O-])c1	12
c1csc(C2=NNC(=NC3CCCCC3)SC2)c1	-44
